# Results reported in PubChem BioAssay AID720707 (National Center for Advancing Translational Sciences (NCATS), 2013).
# Among all 360,000 compounds or so, about 270 (0.075%) were called active. Many of the other results were omitted from the sample, so actives are more common in it than they were. Values without a mark were called inactive. Calls follow the shape of the dose curve; as a rule, active = well fitted activation curve with a large enough effect; inconclusive = small, poorly fitted or top-dose-only effect; inactive = no such curve, though single readings can be large or run the other way.
# Target: Rap guanine nucleotide exchange factor 3 (Homo sapiens) (UniProt O95398)
# Sequence (O95398 whole entry, looked up): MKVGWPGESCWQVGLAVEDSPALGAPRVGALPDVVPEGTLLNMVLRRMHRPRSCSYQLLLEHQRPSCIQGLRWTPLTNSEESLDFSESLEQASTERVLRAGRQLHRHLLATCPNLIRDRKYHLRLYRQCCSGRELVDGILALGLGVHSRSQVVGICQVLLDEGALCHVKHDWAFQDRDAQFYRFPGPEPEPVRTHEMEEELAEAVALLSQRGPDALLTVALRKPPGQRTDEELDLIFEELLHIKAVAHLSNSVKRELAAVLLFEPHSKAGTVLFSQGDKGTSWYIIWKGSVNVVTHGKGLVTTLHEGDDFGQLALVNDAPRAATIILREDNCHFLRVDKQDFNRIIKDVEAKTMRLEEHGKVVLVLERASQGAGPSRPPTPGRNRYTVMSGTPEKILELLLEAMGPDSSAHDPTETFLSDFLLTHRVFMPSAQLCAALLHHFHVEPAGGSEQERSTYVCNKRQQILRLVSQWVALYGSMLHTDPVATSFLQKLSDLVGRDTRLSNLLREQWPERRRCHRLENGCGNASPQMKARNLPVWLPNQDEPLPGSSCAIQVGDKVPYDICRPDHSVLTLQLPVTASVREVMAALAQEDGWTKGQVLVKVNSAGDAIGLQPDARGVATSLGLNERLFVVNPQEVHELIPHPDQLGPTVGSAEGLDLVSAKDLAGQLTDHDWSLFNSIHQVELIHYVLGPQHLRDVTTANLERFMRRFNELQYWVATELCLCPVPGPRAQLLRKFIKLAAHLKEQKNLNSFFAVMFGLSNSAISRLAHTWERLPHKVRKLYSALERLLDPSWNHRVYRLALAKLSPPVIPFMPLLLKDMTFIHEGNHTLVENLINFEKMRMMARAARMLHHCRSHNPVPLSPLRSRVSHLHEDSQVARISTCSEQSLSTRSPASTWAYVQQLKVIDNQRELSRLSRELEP
# Experiment: qHTS for Agonist of cAMP-regulated guanine nucleotide exchange factor 3 (EPAC1): primary screen; also: nearly all actives have a fitted effect of over 60% in size
# Settings: biochemical assay; series mostly up to 154 µM; activation: at the top concentration
# Text: In multi-cellular eukaryotic organisms, the effects of cAMP are transduced by two ubiquitously-expressed intracellular cAMP receptors, the classic protein kinase A/cAMP-dependent protein kinase (PKA/cAPK) and the more recently discovered exchange protein directly activated by cAMP/cAMP-regulated guanine nucleotide exchange factor (EPAC/cAMP-GEF). Both PKA and EPAC are ubiquitously expressed in all tissues, and an increase in intracellular cAMP levels will lead to the activation of both PKA and EPAC. Therefore, careful dissections of the individual role and relative contribution of EPAC and PKA within the overall cAMP signaling in various model systems are critical for further elucidating the mechanism of cAMP signaling. To date no EPAC-specific antagonists and agonist, as well as isoform-specific agonists have been reported, and developing EPAC-specific pharmacological probes to determine the physiological functions that EPAC play in the overall cAMP-mediated signaling remains a major challenge within the research field. Furthermore, identified regulators of EPAC may lead to new mechanism-based therapeutic strategies specifically targeting the EPAC / cAMP-signaling components as EPAC has been implicated to play important roles in major human pathological conditions such as diabetes, heart disease, and cancer.
# This qHTS will be used to screen the Molecular Libraries Small Molecule Repository (MLSMR) as a concentration-titration series using the NCGC unique quantitative screening (qHTS) platform to find activators for EPAC1. In addition, this assay will also be used as a counterscreen for the EPAC2 qHTS. This fluorescent based assay is developed and validated for EPAC1 that measures exchange using EPAC effector Rap1 complex with BODIPY-GDP, a GDP analog with a tethered fluorophores. Activators are identified by monitoring the change in fluorescence signal as the exchanged free BODIPY-GDP has a reduced fluorescence compared to Rap1-bound BODIPY-GDP. Increase in signal (activation) is the desired outcome for the EPAC1 agonist while no activity in this assay is desired for the EPAC2 agonist counterscreen.
# [1] de Rooij, J., Zwartkruis, F. J., Verheijen, M. H., Cool, R. H., Nijman, S. M., Wittinghofer, A., and Bos, J.L. (1998) Nature 396, 474-477
# NIH Chemical Genomics Center [NCGC]
# NIH Molecular Libraries Probe Centers Network [MLPCN]
# Assay Submitter (PI): Xiaodong Cheng, The University of Texas Medical Branch
# Briefly, three uL of reagents (100 nM EPAC1, 250 nM RAP1B-BODIPY-GDP, 50 uM GDP) were dispensed into a 1536-well Greiner black solid-bottom medium binding assay plate. Controls and test compounds (23 nL) were transferred to the plate via a Kalypsys pin tool equipped with a 1536-pin array. The plates were centrifuged at 1,000 rpm for 15 seconds followed by 5 minute incubation at room temperature. The assay plates were read at 5 minute intervals for 30 minutes in the ViewLux plate reader using 480nm excitation and 540nm emission filters. The results were normalized to the agonist positive control of 6.5 mM cAMP.
# Potency is read from the fitted curve at half-maximal effect.
SMILES,activation [%],Potency
CC(=O)c1ccc(N2CCN(S(=O)(=O)c3c(C)[nH]c(=O)[nH]c3=O)CC2)cc1,1.54,
COc1ccc2c3c1O[C@H]1C[C@@H](O)C=C[C@@]31CCN(C)C2,5.28,
Cc1ccc(NS(=O)(=O)c2cn(C)c(=O)n(C)c2=O)c(C)c1,-4.61,
CSc1nnc2c(n1)OC(c1ccsc1)N(C(C)=O)c1ccccc1-2 (configuration not stated),-0.63,
CCC1(c2ccccc2)NC(=O)N(CC(=O)Nc2ccccc2C(=O)NC2CCCC2)C1=O (configuration not stated),0.865,
COc1cc(OC)cc(C(=O)NCC(=O)N2CCCCCCC2)c1,-5.76,
Cc1ccc2c(c1)N(CC(=O)N1CCC(O)CC1)C(=O)CO2,4.96,
CCNC(=O)c1cnn(-c2ccccc2)c1-c1ccccc1,6.35,
COc1cc(NS(=O)(=O)c2ccc(N/C=C(\C=O)c3nc4cc(Cl)ccc4o3)cc2)nc(OC)n1,-5.9,
O=c1ccc2c(-c3ccccc3S(=O)(=O)O)c3ccc(O)c(O)c3oc-2c1O,-10.7,
CCOc1ccc(CC(=O)Nc2ccc(S(=O)(=O)Nc3cc(C)on3)cc2)cc1OCC,-2.8,
NC(=O)C1=C[C@H](c2csc3ccccc23)C[C@H](OCc2ccc(CO)cc2)O1,3.72,
NS(=O)(=O)c1cc(C(=O)OCC(=O)NNC(=O)c2ccccc2)ccc1Cl,9.9,
COC(=O)[C@@]1(C)[C@H]2C(=O)N(Cc3ccccc3)C(=O)[C@H]2[C@H]2CN=C(SCC3CC3)N21,-7.77,
O=C(NCCC1CCCCN1S(=O)(=O)c1ccccc1)C(=O)NCC1CCCO1 (configuration not stated),-5.17,
CC(=O)Nc1ccc(S(=O)(=O)N(C)CC(=O)NCCC2=CCCCC2)cc1,-4.75,
Cc1ccc(S(=O)(=O)N2CCCCC2)cc1C(=O)N(C)CC(=O)Nc1cccc(F)c1,-1.63,
CCCCNC(=O)N1CCCC(N(C)CCc2ccc(OC)c(OC)c2)C1 (configuration not stated),-9.76,
CC1CCN(c2ccc3c(c2)S(=O)(=O)c2cc(C(=O)O)ccc2C3=O)CC1,-0.73,
C/C=C/c1ccc(OCC(=O)NNC(=O)CN(C)S(=O)(=O)c2ccc(C)cc2)c(OC)c1,-1.47,
Cc1noc(C)c1CSCC(=O)Nc1ccc(Br)cc1Cl,0.706,
C[C@H]1CN([C@@H](C)CO)C(=O)CCCn2cc(nn2)CO[C@@H]1CN(C)S(=O)(=O)c1cccc(C#N)c1,1.15,
CC(C)(C)n1nnnc1C(c1ccccc1F)N1CCN(C(=O)c2ccco2)CC1 (configuration not stated),1.91,
COC(=O)CN(c1cccc(C(C)=O)c1)S(C)(=O)=O,2.68,
O=S1(=O)N=C(N(CCO)/N=C/c2ccccc2F)c2ccccc21,1.16,
COC(=O)c1c(C)cc(O)c(C)c1O,-12.7,

SMILES,activation [%],Potency
CCOC(=O)C(NS(=O)(=O)c1ccc(C)cc1)(C(F)(F)F)P(=O)(OCC(C)C)OCC(C)C (configuration not stated),-18.9,
O=C(O)CCCCCCCCCC[n+]1ccccc1,1.29,
CCc1c(C)sc(NC(=O)OC)c1C(=O)N1CCOCC1,-5.41,
O=C1CCC(C(=O)N2CCN(c3ccccc3Cl)CC2)CN1CC1CCCCC1 (configuration not stated),-2.26,
COC(=O)c1ccccc1NC(=O)CSc1nc2c(c(=O)[nH]1)CCC2,5.97,
Cc1nn(C)cc1N1C(=O)c2cccc3c(N)ccc(c23)C1=O,,89.1 µM (active)
COc1ccc(C)cc1NC(=O)CN1c2cccc3cccc(c23)S1(=O)=O,-4.18,
NS(=O)(=O)c1ccc(N=Cc2ccc(Br)s2)cc1,5.66,
CC(=O)Nc1ccc(S(=O)(=O)N2CCN(C(=O)c3ccccc3F)CC2)cc1,2.19,
Cc1ccc2c(CSc3nncs3)cc(=O)oc2c1,-3.69,
CCOC(=O)c1ccccc1NC(=O)COC(=O)C(Cc1c[nH]c2ccccc12)NC(C)=O (configuration not stated),,112 µM (active)
Cc1nc(NC(=O)C23CCC(C)(C(=O)O2)C3(C)C)sc1C (configuration not stated),4.04,
CN1CCN(Cc2nc3c(c(=O)n(C)c(=O)n3C)n2Cc2cccc3ccccc23)CC1,-10.8,
COc1ccc(C(=O)COC(=O)Cn2cnc3c2c(=O)n(C)c(=O)n3C)c(OC)c1,10.1,
Cc1ccc(Cl)cc1NC(=O)COC(=O)C1CCCCC1,-2.39,
COc1ccc(N2CCN(C(CNS(=O)(=O)c3ccc(C)cc3)c3ccccc3)CC2)cc1 (configuration not stated),8.4,
Cn1c(NC(=O)c2ccco2)c(-c2ccccc2Cl)c(=O)c2ccccc21,-0.86,
O=C(CSc1nnc2c(n1)[nH]c1ccccc12)NC1CCCCC1,5.6,
Cc1ccc(Cl)cc1NC(=O)COC(=O)CC(C)(C)C,2.13,
O=C(c1ccccc1)N1CCC(CC2CC(c3ccc(Cl)cc3)=NO2)(C(=O)NCC2CCCCC2)CC1 (configuration not stated),5.56,
CCOC(=O)N1CCC(N(CCOC)C(=O)Nc2ccc(C)c(C)c2)CC1,7.87,
C=CCNC(=O)COC(=O)CNC(=O)c1cc(Cl)cc([N+](=O)[O-])c1,7.93,
O=C1c2cccnc2C(Nc2ccc(S(=O)(=O)N3CCCCCC3)cc2)N1Cc1ccccc1 (configuration not stated),9.65,
Cc1cc(NC(=O)CN2C(=O)NC(C)(CCc3ccccc3)C2=O)no1 (configuration not stated),3.5,
CCOC(=O)C1CCN(C(=O)CSc2cc(=O)n(C)c3ccccc23)CC1,0,
Cc1ccccc1Cn1c2ccccc2c2cnn(CC(=O)NCc3ccco3)c(=O)c21,-17.4,
